Screening data as filed in PubChem BioAssay.
LASV entry inh = inhibitors of Lassa virus binding or cell entry. Lassa virus pseudotype entry inhibition, cell reporter. Potency, µM (series often up to 37.9 µM), for the others: at the top dose activity change, negative = inhibition, usual class: inhibitors. AID 540256. 300,000 tested, 1.2% active; calls by dose curve; tested in HEK293 cells; note: potency is the fitted concentration of half-maximal effect; nearly all actives have a fitted effect of over 50% in size
Marburg entry inh = Marburg virus entry inhibition; Marburg virus pseudotyped entry inhibition, cell reporter; Potency, µM (series often up to 37.8 µM), for the others: top-dose activity change, negative = inhibition, actives largely listed as inhibitors; 300,000 tested, 1.8% active; calls by dose curve; tested in HEK293 cells; note: potency is the fitted concentration of half-maximal effect
HCMV antiviral = inhibitors of human cytomegalovirus. HFF cells, HCMV-luciferase reporter, 72 h; hits give low values. 410,000 tested, 4.5% active. activity change, negative = inhibition, % at 57.5 µM. AID 1259415; in the data active = activity change below about -60%; inconclusive = no clear call, values can overlap the other calls; inactive = above about -39%
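Human foreskin fibroblasts infected with luciferase-reporter HCMV at MOI 1 PFU/cell, compounds at two doses. Luciferase measured 72 h post infection; normalized to buffer-only basal and Salinomycin (10uM) controls.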
FMDV antiviral = antivirals against foot and mouth disease virus; FMDV antiviral cell-based qHTS; Potency, µM (titrated, usually from 57.9 µM), without a hit: top-dose activity change, negative = inhibition, most hits filed as inhibitors; 410,000 tested, 1.2% active; AID 1159524; calls by dose curve; tested in HEK293T cells; note: read-out not given here; potency is the fitted concentration of half-maximal effect; nearly all actives have a fitted effect of over 45% in size
FBPA Giardia inh = blocks Giardia fructose-bisphosphate aldolase activity; A8B2U2; purified Giardia FBPA; Potency, µM (doses to about 59.6 µM), for the others: top-dose activity, negative = inhibition, actives largely listed as inhibitors; 290,000 tested, 0.71% active; note: potency is the fitted concentration of half-maximal effect; nearly all actives have a fitted effect of over 55% in size
Target sequence (A8B2U2 whole entry, looked up): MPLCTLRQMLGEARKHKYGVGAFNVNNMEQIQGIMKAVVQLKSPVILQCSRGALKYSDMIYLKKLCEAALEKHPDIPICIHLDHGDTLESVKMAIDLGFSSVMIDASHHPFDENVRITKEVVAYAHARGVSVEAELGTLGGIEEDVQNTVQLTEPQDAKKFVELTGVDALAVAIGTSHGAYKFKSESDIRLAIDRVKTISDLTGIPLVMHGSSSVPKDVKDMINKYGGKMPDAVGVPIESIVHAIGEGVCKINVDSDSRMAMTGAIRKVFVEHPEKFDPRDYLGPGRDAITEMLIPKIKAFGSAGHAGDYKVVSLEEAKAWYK
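Giardia FBPA (40 nM reagent) was preincubated 10 min at RT with compound (up to 57.5 uM final), then substrate plus GAPDH/TPI/NAD/arsenate coupling system with diaphorase/resazurin was added; resorufin fluorescence (525/598 nm) was read after 20 min.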
HCV inh = HCV inhibition; Huh7.5.1 HCVcc-Cre infection, luciferase reporter, 44 h; Potency, µM (series often up to 41.8 µM), for inactives: at the highest dose activity change, negative = inhibition, actives largely listed as inhibitors; 340,000 tested, 3.4% active; AID 651820; note: potency is the fitted concentration of half-maximal effect
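Infectious HCV cell culture screen: compound-treated cells (1,000/well, pre-plated 4 h) are infected with HCVcc-Cre at roughly 0.5 moi and grown 44 h. Infection is quantified by luciferase signal after 15 min substrate incubation at room temperature.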
* marks the source's active call; other numbers are inactive results; ? = inconclusive; / = not tested or not shown; [ ] = dose if it differs, or a comment. Sampled rows, rich in hits. Any-hit rate of the full collection: about 8.3%. Unless noted, calls come from the whole dose curve; as a rule, active = well fitted curve in the direction sought with a large enough effect; inconclusive = small, poorly fitted or top-dose-only effect, or another doubt; inactive = no such curve, though single readings can be large; an effect the other way counts as inactive or inconclusive. % is set by controls: 0 for no effect and ±100 for the full control effect.

SMILES	LASV entry inh	Marburg entry inh	HCMV antiviral	FMDV antiviral	FBPA Giardia inh	HCV inh
Cc1csc(NC(=O)c2cc3c(s2)CCCCC3)n1	2.2µM*	?	?	8.9µM*	-28%	?
Cc1cccc(-c2noc(-c3ccc(N4CCN(C)CC4)c([N+](=O)[O-])c3)n2)c1	-22%[46.1 µM]	-2%[46.1 µM]	-78*	-12%	/	/
COc1ccc(C(CC(=O)Nc2ccc(Cl)cc2F)NC(=O)C(F)(F)F)cc1 (centres undefined)	-3%	-28%	-89*	-4%	-4%	5%
CCc1ccc(/C=C2\SC(=S)N(CCC(=O)NCCCN3CCOCC3)C2=O)cc1	4%[46.1 µM]	?	-74*	1%	/	-24%
O=C(Nc1ccc2cn[nH]c2c1)c1c(Cl)cccc1Cl	15%	10%	-94*	-9%	-22%	-18%
COc1cc(NC(=O)CN2C(=O)C(c3ccc(C)cc3)=NC23CCCCC3)cc(OC)c1	-7%[46.1 µM]	?	-4	-19%	/	/
Nc1c2c(nc3sc4c(c13)CCCCC4)CCCC2	?	?	-71*	-5%	-1%	22µM*
COc1ccc(-n2nnnc2-c2cn(C)nc2C(F)(F)F)cc1	-1%	?	-30	-14%	0%	-5%
COc1ccc(C(=O)/C=C/c2cn(CC(O)CN3CCc4ccccc43)c3ccccc23)cc1OC (centres undefined)	?	?	-64*	?	/	/
O=C(Nc1cccc(C(F)(F)F)c1)n1cc(-c2ccccn2)c(N2CCOCC2)n1	-14%	7%[46.1 µM]	-64*	-20%	-4%	9%
CC(=O)O[C@@H]1C[C@@]2(C)C(c3ccoc3)C[C@H]3O[C@]32[C@]2(C)C(=O)C(O)=C3C(C)(C)C(=O)C=C[C@]3(C)C12 (some centres undefined)	/	/	/	25µM*	-6%	/
Cc1ccccc1Nc1nc(N)nc(COC(=O)CC2CC3CCC2C3)n1 (centres undefined)	?	14µM*	-26	-11%	-4%	4%
CC(Nc1ccnc2cc(Cl)ccc12)c1ccc(S(N)(=O)=O)cc1 (centres undefined)	?	-2%[46.1 µM]	14	-14%	-14%	-2%
CCc1ccc(/C=C2/Sc3ccccc3N(CC(=O)NCC3CCCO3)C2=O)cc1 (centres undefined)	/	/	11	2%	-13%	10µM*
CC(=NNC(=S)N1CCCCC1)c1ccccn1	/	/	-98*	?	/	/
Cc1ccc(CS(=O)(=O)c2ncc(Cl)c(C(=O)Nc3ccc(OC(F)F)cc3)n2)cc1	?	?	-111*	25µM*	/	?
CCOc1cc(/C=C2\C(=O)N(Cc3ccco3)C(C)=C2C(=O)OC)ccc1O	?	?	40	?	?	-16%
COc1cc(C#Cc2c(-c3cncn3C)n(C)c3ccc(-c4ccc(OC)c(OC)c4)cc23)cc(OC)c1	/	/	58	-19%	/	?
CCOc1ccc(OCc2cccc(C(=O)N3CCOCC3)c2)cc1	/	2%	153	-1%	-4%	-21%
C/C(=N\Nc1ccccn1)c1cccs1	/	-12%[46.1 µM]	114	61%	-25%	10µM*
Cc1cc2nn(-c3ccc(F)cc3)nc2cc1N	?	5µM*	107	-30%	?	-23%
Cc1ccc(-n2c(C)cc(C(=O)COC(=O)c3c(C)noc3C)c2C)cc1	?	?	-29	-15%	-14%	0.32µM*
COc1cc(SC)ccc1C(=O)N1CCCCCC1	7%	9%	5	1%	1%	-22%
O=C(/C=C/c1ccco1)Nc1ccc(Cl)c(S(=O)(=O)N2CCOCC2)c1	/	/	-69*	22µM*	-4%	10µM*
CCN(CCO)c1ccc(Nc2cc(-c3ccc(-c4ccccc4)cc3)ncn2)cc1	/	/	-8	-22%	/	/
SMILES	LASV entry inh	Marburg entry inh	HCMV antiviral	FMDV antiviral	FBPA Giardia inh	HCV inh
Nc1c(S(=O)(=O)O)cc(Nc2ccc(Nc3nc(Cl)nc(Nc4ccc(S(=O)(=O)O)cc4)n3)c(S(=O)(=O)O)c2)c2c1C(=O)c1ccccc1C2=O	?	14µM*	/	/	12%	/
COc1cccc(C(=O)NCc2cn3ccccc3n2)c1	-4%[46.1 µM]	-11%[46.1 µM]	-25	3%	/	/
COC(=O)c1ccc(C(NC(=O)OCc2ccccc2)/C(C)=C/[C@@H](C)C(=O)Nc2ccc(OC)cc2)cc1 (some centres undefined)	/	/	/	/	-4%	/
COc1ccc(N2CCN(C(=O)c3ccc(-c4nc(COc5ccccc5)c(C)o4)cc3)CC2)cc1	?	/	19	-21%	/	/
COc1ccccc1CC1(C)C(=O)Nc2c(Cl)cccc21 (centres undefined)	/	/	-73*	-20%	/	/
O=C(CNC(=O)c1ccc2c(c1)OCO2)N/N=C/c1cc(Br)ccc1O	?	11µM*	9	-1%	7%	?
O=C1OC(Nc2nc3ccccc3s2)c2ccccc21 (centres undefined)	24%	13%	65	26%	11%	15%
O=C(c1cccc(F)c1)N1CCC2(CC1)CCN(c1ccncc1)CC2	/	/	/	-10%	6%	/
CCCc1c(C(=O)N/N=C(\C)c2ccccn2)nnn1-c1nonc1N	/	/	-98*	-22%	/	/
COc1cccc2c1C(=O)c1c(O)c3c(c(O)c1C2=O)C[C@@](O)(C(=O)CO)C[C@@H]3OC1CC(N)C(O)C(C)O1 (some centres undefined)	?	0.5µM*	-99*	-13%	/	1µM*
CCCCCc1nc2c(c(=O)c3ccccc3n2C)c(=O)n1C1CCCCCC1	16µM*	?	?	32µM*	6%	?
CCc1nn(CCCC(=O)NCc2ccc(OC(C)C)cc2)c(=O)c2cc3occc3n12	18%[46.1 µM]	?	?	-32%	16%	8.9µM*
CS(=O)(=O)c1nc([N+](=O)[O-])nn1CCCc1ccccc1	5%	?	/	18µM*	/	?
N#Cc1ccc(CN2CCCC3(CCN(C(=O)c4ccncc4)CC3)C2)cc1	/	/	/	-12%	2%	/
Cc1ccc(Nc2nc(CSc3nnc(-c4cccnc4)n3-c3ccccc3C)cs2)cc1	?	?	4	-13%	0%	32µM*
Fc1cccc(Cl)c1/C=N/Nc1ccccn1	23%	3%	153	57%	4%	?
COc1cccc(N2C(=O)C(CC(=O)Nc3cccc(F)c3)N(C(C)C)C2=O)c1 (centres undefined)	?	/	-8	-2%	/	/
CCCS(=O)(=O)NC(=O)C1(C)CCCN(C(=O)c2c(-c3ccccc3)noc2C)C1 (centres undefined)	/	/	-63*	-6%	/	/
CCn1c(=O)cc(SCC(=O)N2CCN(Cc3ccc4c(c3)OCO4)CC2)c2ccccc21	-19%	1%	99	40µM*	4%	?
Cc1ncc2c(c1CNC(=O)/C=C/c1cccs1)CCN(C(=O)c1cc(C(C)C)on1)C2	/	/	/	-9%	/	/
CN(Cc1nc2ccccc2c(=O)[nH]1)C(=O)c1cccc(S(=O)(=O)N2CCc3ccccc32)c1	4µM*	?	-67*	-13%	/	3%
Cc1ccc(C(=O)COC(=O)CCN2C(=O)C3C4C=CC(C5CC45)C3C2=O)cc1 (centres undefined)	18%[46.1 µM]	12%[46.1 µM]	?	-18%	/	34%
O=c1c(CCc2ccccc2)nc2cnc(N3CCNCC3)nc2n1Cc1ccc(F)cc1	/	/	/	-8%	-14%	/
